Measured values published in PubChem BioAssay (NCI).
About 83,000 compounds went through this panel and 20% of them were active in at least one assay; those are over-represented in the sample as a whole.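 Note: values are percent growth. 100 is the growth of untreated cells, values between 100 and 0 indicate rising inhibition; between -100 and 0 indicates cell death.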 Unmarked numbers belong to inactive results. The source made the active and inactive calls. The calls were made as follows: active = growth percent below 10; inactive = the rest.

Test system: OVCAR-3 ovarian
Test: NCI-60 one-dose screen, 48 h (100 = growth as untreated, 0 = no growth, -100 = all killed)
Settings: 10 µM unless noted

SMILES	growth
COc1nc(OC)nc(-c2cc(C(=O)c3ccc(Br)cc3)n3cc(C)cc(C)c23)n1	34.5%
CC(=O)OCC(=O)[C@@]1(O)[C@H](C)C[C@H]2[C@@H]3C=C(C)C4=Cc5c(cnn5-c5ccc(F)cc5)C[C@]4(C)[C@H]3[C@@H](O)C[C@@]21C	-20% (active)
Brc1c(-c2ccncc2)nc2n1CCS2	97.6%
CC(=O)/C(=C\c1c(-c2ccccc2)[nH]c2ccccc12)S(=O)(=O)c1ccccc1	-36.6% (active)
COc1ccc(/C=N/c2cc(C(C)(C)C)nn2-c2ccccc2)cc1	125%
CCC1(CC)C(OC)NC(Br)=C(C#N)C1(C#N)C(N)=O (centres undefined)	119%
COc1ccc(CN2C(=O)/C(=C\C(=O)c3ccc(OCCN4CCCC4)cc3)c3ccccc32)cc1	49.6%
COc1ccc(/C=C2\SC(=O)N(Cc3cc(=O)oc4ccc(OC)cc34)C2=O)cc1	84.6%
c1cc(C2CCCCC2)ccc1OCCCCCCN1CCNCC1	40.5%
COc1cc(/C=C/C(=O)/C=C(/C=C/c2ccc(OC(C)=O)c(OC)c2)OB(F)F)ccc1OC(C)=O	18.9%
Cc1c([C@H](C(Cl)Cl)[C@H](O)[C@H]2C[C@H](C)C(=O)O2)ccc2c1C(=O)[C@H]1[C@H]2C[C@@H](Br)[C@@]23O[C@@H](CO[C@H]2O)CC13C (some centres undefined)	-56.5% (active)
O=C1/C(=N\c2cc(=O)[nH]n2S(=O)(=O)c2ccccc2)Nc2ccccc21	104%
N=C(N)c1ccc(-c2ccc(-c3ccc(Cl)cc3)s2)s1	-78.8% (active)
COc1cc([C@@H]2c3cc4c(cc3[C@H](O)[C@H]3COC[C@@H]23)OCO4)cc(OC)c1OC	56.8%
O=Nc1c(-c2c(O)[nH]c3cc(Br)ccc23)[nH]c2ccccc12	-64.9% (active)
CC(C)(C)C(=O)OCOP(=O)(OCOC(=O)C(C)(C)C)C1CC(O)N(O)C1=O (centres undefined)	53.6%
CC1(C)CC(=O)C2=C(C1)Oc1nc(N)c(C#N)c(N)c1C2c1ccc(F)cc1 (centres undefined)	121%

SMILES	growth
O=C1c2cc([N+](=O)[O-])ccc2-c2cc(Cl)c(NC(=O)C(F)(F)F)cc21	133%
COc1ccc(CNCCCN2C(=O)c3ccc4c5c(ccc(c35)C2=O)C(=O)N(CCCNCc2ccc(OC)c(OC)c2OC)C4=O)c(OC)c1OC	-91.8% (active)
O=C(Nc1ccccc1)Nc1ccc(Nc2ncnc3sc4c(c23)CCCC4)cc1	103%
O=S(=O)(Cc1cccc2c(CS(=O)(=O)c3ccc(Cl)cc3)cccc12)c1ccc(Cl)cc1	95.9%
COc1cc(CNC(=O)CCCC/C=C/C(C)C)ccc1OCc1nnc(Nc2ccccc2F)o1	68.3%
Nc1nc2c(c3ncncc13)C(c1cccc(C(F)(F)F)c1)Cc1ncncc1-2 (centres undefined)	2.43% (active)
Cn1cnc2nc[nH]c2c1=S	115%
O=C(O)c1ccc(-c2nn(-c3ccc(C(=O)O)cc3)cc2CNc2ccc(Br)cc2)cc1	104%
O=C(N/N=C/c1coc2ccccc2c1=O)c1cc2oc(-c3ccccc3)cc2[nH]1	99.8%
CCC(C)C1NC(=O)C(CC(C)C)NC(=O)C(C)NC(=O)C(C(C)C)NC(=O)C(CCCCN)NC(=O)C(CC(C)C)NC(=O)C(C(C)C)NC(=O)[C@H](C)NC(=O)C(C(C)CC)NC(=O)C(CCCN=C(N)N)NC(=O)C(CCCCN)NC(=O)C(CCCN=C(N)N)NC(=O)C(CCCCN)NC(=O)C([C@H](C)CC)NC(=O)C(CCCCN)NC1=O (some centres undefined)	8.18% (active)
C=CCN(C)C	118%
CCC(CCCN1C(=O)c2ccccc2C1=O)Nc1cc(OC)cc2cccnc12 (centres undefined)	106%
O=c1c(N=Nc2nccs2)c(-c2ccccc2)[nH]n1-c1nc(-c2ccccc2)cs1	31.6%
Cc1ccc(C(=O)Nc2ccc(CN3CCN(C)CC3)c(C(F)(F)F)c2)cc1C#Cc1cncc2ncccc12	24.8%
CCOC(=O)C1C(=O)C(=O)N(C(C)C)C1C(=O)OCC (centres undefined)	108%
COc1cc2c(cc1OC)C(Cc1cc(OC)c(OC)cc1[N+](=O)[O-])=NCC2	95.4%
COc1ccc2c(c1)/C(=C1/S/C(=N/c3nnc(C)s3)NC1=O)C(=O)N2Cc1ccc(Br)cc1	28.7%
